Most compounds without a hit are left out; they make up all but 10% or so of the library.
hNpr1 antagonist = antagonists of human natriuretic peptide receptor Npr1. P16066. HEK293 hNpr1 GloSensor cGMP, ANP-stimulated luminescence. Potency, µM (series often up to 46.3 µM), usual class: inhibitors. hit rate 1.6% among 76,000. AID 1347048; calls by dose curve; note: nearly all actives have a fitted effect of over 60% in size
Target sequence (P16066 whole entry, looked up): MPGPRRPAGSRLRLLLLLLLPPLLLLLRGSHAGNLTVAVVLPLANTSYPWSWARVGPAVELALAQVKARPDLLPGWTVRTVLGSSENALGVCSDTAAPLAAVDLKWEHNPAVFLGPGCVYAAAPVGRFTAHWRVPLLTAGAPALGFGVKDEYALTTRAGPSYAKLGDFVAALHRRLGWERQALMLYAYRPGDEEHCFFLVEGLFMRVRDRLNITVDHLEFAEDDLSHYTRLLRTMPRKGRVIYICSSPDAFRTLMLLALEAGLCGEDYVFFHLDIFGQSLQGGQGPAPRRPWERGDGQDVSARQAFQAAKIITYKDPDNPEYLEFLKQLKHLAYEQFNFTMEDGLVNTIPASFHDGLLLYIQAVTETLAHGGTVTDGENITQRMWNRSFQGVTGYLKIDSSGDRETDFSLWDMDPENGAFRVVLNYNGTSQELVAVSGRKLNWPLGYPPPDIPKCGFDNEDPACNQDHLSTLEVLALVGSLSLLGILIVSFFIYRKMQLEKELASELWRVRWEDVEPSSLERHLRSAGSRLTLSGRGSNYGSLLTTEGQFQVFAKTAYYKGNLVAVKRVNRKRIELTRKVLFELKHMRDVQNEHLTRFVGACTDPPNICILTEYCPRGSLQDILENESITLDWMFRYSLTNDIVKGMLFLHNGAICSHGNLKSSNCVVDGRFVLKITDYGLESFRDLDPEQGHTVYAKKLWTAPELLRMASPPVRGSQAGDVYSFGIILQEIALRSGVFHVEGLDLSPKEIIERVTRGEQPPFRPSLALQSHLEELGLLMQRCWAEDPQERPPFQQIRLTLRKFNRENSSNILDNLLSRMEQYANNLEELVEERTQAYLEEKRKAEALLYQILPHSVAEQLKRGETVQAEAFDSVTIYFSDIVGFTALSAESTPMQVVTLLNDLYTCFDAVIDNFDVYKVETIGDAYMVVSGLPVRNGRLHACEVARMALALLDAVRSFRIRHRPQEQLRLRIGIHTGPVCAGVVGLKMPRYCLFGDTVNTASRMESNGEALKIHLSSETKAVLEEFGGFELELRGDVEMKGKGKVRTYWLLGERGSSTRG
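HEK293 cells stably expressing human Npr1 and cGMP GloSensor pGS-40F, loaded 2 h with 2% GloSensor reagent, given compound 30 min at room temperature. Luminescence read before and 20 min after 0.1 nM hNppA.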
NIH3T3 tox = cytotoxic compounds in NIH 3T3 cells | AID 1345082 | NIH 3T3 viability, CellTiter-Glo ATP luminescence, 48-72 h | hit rate 4.3% among 94,000 | Potency, µM (top dose mostly 96.7 µM), usual class: inhibitors; note: nearly all actives have a fitted effect of over 55% in size
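Cytotoxicity is measured as loss of cellular ATP: NIH 3T3 cells (400/well) are exposed to compound for 48 or 72 hr at 37 °C, then CellTiter-Glo luminescence is imaged after 10 min at room temperature.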
FLuc inh-1 = inhibitors of firefly (Photinus pyralis) luciferase. P08659. purified P. pyralis luciferase, luminescence, biochemical. Potency, µM (highest dose often 115 µM), hits mostly inhibitors. hit rate 2.5% among 76,000. AID 1347043; note: nearly all actives have a fitted effect of over 65% in size
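Purified P. pyralis luciferase (10nM final) in 50mM Tris acetate pH 7.5, 10mM Mg acetate, 0.01% Tween-20, 0.05% BSA with 10uM D-luciferin and 10uM ATP. Compounds titrated qHTS. Luminescence imaged on CCD.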
HEK cytotox = cytotoxic compounds in HEK 293 cells. Potency, µM (series often up to 115 µM), usual class: inhibitors. AID 1345083. HEK 293 viability, ATP luminescence (CellTiter-Glo), 48-72 h. hit rate 6.6% among 94,000; note: nearly all actives have a fitted effect of over 60% in size
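250 HEK 293 cells/well; compound by pintool; incubated 48 or 72 hr at 37 degree Celsius; CellTiter-Glo added, 10 min RT, luminescence imaged.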
GPT2 inh = inhibitors of human GPT2 alanine aminotransferase; Recombinant GPT2, coupled pyruvate oxidase/HRP Amplex Red fluorescence; Potency, µM (highest dose often 57.7 µM), actives largely listed as inhibitors; hit rate 0.25% among 100,000; AID 1671188; note: nearly all actives have a fitted effect of over 60% in size
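GPT2 10ng/uL, a-KG 250uM, L-Ala 2mM, HEPES pH7.5 + 0.0001% Tween; 30 min RT. Then Amplex mix (PO/HRP/ThPP), 30 min RT dark, fluorescence. AOA 50uM used as positive control.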
FLuc SDR -ATP = firefly luciferase binding stabilization, ATP absent | hit rate 7.8% among 1,300 | shares compounds with FLuc inh-1 | Purified FLuc-C-HiBiT, Nano-Glo HiBiT luminescence, no ATP | Potency, µM (series often up to 32.7 µM), usual class: activators | AID 1963318; note: nearly all actives have a fitted effect of over 55% in size
FLuc SDR ATP = firefly luciferase binding stabilization, ATP added | shares compounds with FLuc inh-1 | purified FLuc-C-HiBiT + ATP, HiBiT complementation luminescence | Potency, µM (highest dose often 32.7 µM), most hits filed as activators | hit rate 8.7% among 1,300 | AID 1963319;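 note: signal reports ligand binding via conformational change of the enzyme rather than luciferase catalysis; nearly all actives have a fitted effect of over 55% in size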
FLuc inh-2 = blocks firefly luciferase enzymatic activity; shares compounds with FLuc inh-1; purified FLuc-C-HiBiT enzyme, luciferin luminescence; Potency, µM (series often up to 32.7 µM), hits mostly inhibitors; AID 1963320; hit rate 42% among 1,300; note: nearly all actives have a fitted effect of over 70% in size
Hits are given with their value; . = inactive; ? = inconclusive; / = no result shown; [ ] = another dose, or the depositor's remark. Unless noted, calls come from the whole dose curve; as a rule, active = well fitted curve in the direction sought with a large enough effect; inconclusive = small, poorly fitted or top-dose-only effect, or another doubt; inactive = no such curve, though single readings can be large; an effect the other way counts as inactive or inconclusive.

SMILES | hNpr1 antagonist | NIH3T3 tox | FLuc inh-1 | HEK cytotox | GPT2 inh | FLuc SDR -ATP | FLuc SDR ATP | FLuc inh-2
Cc1ccccc1-c1cccc(COc2cnc3c(ccn3CC(=O)O)c2)c1 | / | / | / | / | / | . | . | ?
Cc1ccc(-n2ncc3c(NC4CCCCC4)ncnc32)cc1C | / | / | / | / | / | . | ? | 1.76µM
Cc1ccc(CNC(=O)c2ccc3c(c2)CN(Cc2cnn(C)c2C)CCO3)cc1 | ? | . | . | ? | . | . | . | .
C[S+](=O)([O-])N1CCC(Cn2ccc3c(N4CCOCC4)nc(-c4cccc(C(N)=O)c4)cc32)CC1 | . | ? | . | . | . | / | / | /
Cc1ccc(C2=NC3(CCN(C(=O)c4ccc(N(C)C)cc4)CC3)ON2)cc1 | . | . | ? | ? | . | / | / | /
Oc1cc(-c2nc3ccccc3s2)cc2c1OCCN(Cc1ncccn1)C2 | . | . | ? | ? | . | . | . | .
O=C(NCCCc1ccccc1)c1nc2sccn2c1-c1ccc(C(F)(F)F)cc1 | / | ? | / | ? | . | / | / | /
Cc1noc(-c2cccn3c(CNC(=O)c4ccc(C(C)(C)C)cc4)nnc23)n1 | . | . | 7.9µM | ? | . | ? | ? | 9.9µM
CCNC(=O)c1ccc2c(c1)C1(CCN(CC3CC3)C1)CN2Cc1ccccc1 (centres undefined) | . | ? | . | ? | ? | / | / | /
CCCc1nn2cc(-c3ccc(C)c(C)c3)nc2s1 | / | / | / | / | / | ? | ? | 0.62µM
Cc1nnc(-c2cc(-c3cnn(C)c3)ccn2)n1C1CCCCC1 | . | ? | . | . | . | / | / | /
O=C1CCC2(C(=O)NCCc3ccccc3)CCCC=C2N1c1ccccc1 (centres undefined) | . | . | 3.2µM | ? | . | . | . | ?
C[S+](=O)([O-])CCn1ncc2cc(OCc3cccc(-c4ccc(F)cc4)c3)ccc21 | 25µM | ? | 10µM | ? | . | . | . | ?
CC1(CNC(=O)c2nccc3ccccc23)CCOCC1 | . | . | ? | . | . | / | / | /
O=C(NC1CCN(Cc2ccc(-c3ccsc3)cc2)C1)c1ccc(F)cc1 (centres undefined) | / | ? | / | ? | . | / | / | /
Cc1ccc(-n2ncc3c(N4CCC(C)CC4)ncnc32)cc1C | / | / | / | / | / | . | ? | 5µM
O=C(C[C@@H]1O[C@H](CNCc2ccc(F)cc2)[C@@H](O)[C@H]1O)NCCN1CCOCC1 | . | ? | . | . | . | / | / | /
COc1ccc(C(=O)NC2CCN(c3cc(-c4ccc(OC)cc4)[nH]n3)CC2)cc1 | . | ? | . | ? | . | / | / | /
Cc1noc(-c2ccc(OC3CN(C(=O)NCc4ccccc4)C3)cc2)n1 | ? | ? | . | ? | . | / | / | /
O=C1CN(C(=O)C2CCN(c3nc(-c4ccccc4)nc4c3CCC4)CC2)CCN1 | . | ? | . | . | . | / | / | /
COc1ccc(CN[C@@H]2C=C[C@@H](c3c(C)nn(-c4cccc(Br)c4)c3C)C2)cc1 | . | ? | . | ? | . | / | / | /
COc1ccc(-c2noc(Nc3ccc(OC)c(OC)c3)n2)cc1 | . | ? | 7.9µM | 28µM | . | . | . | ?
COc1ccc(-c2noc(Nc3ccc(C)c(C)c3)n2)cc1 | . | ? | 8.9µM | 40µM | . | . | . | ?
O=C([C@@H]1C[C@H](F)CN1S(=O)(=O)c1cccc(F)c1)N1CCc2ccccc2C1 | . | . | . | ? | . | / | / | /
Cc1ccc2nc(-c3ccc(NC(=O)COc4ccc(Cl)c(C)c4)cc3)sc2c1 | / | / | / | / | / | . | . | .
SMILES | hNpr1 antagonist | NIH3T3 tox | FLuc inh-1 | HEK cytotox | GPT2 inh | FLuc SDR -ATP | FLuc SDR ATP | FLuc inh-2
COCCNc1ncc(-c2cccc(NC(C)=O)c2)c2c1OCC2 | ? | ? | 6.3µM | ? | . | . | ? | ?
O=C(CCCS(=O)(=O)c1ccc(Cl)cc1)Nc1ccc(O)c(-c2nc3ccccc3s2)c1 | / | / | / | / | / | . | . | .
O=C(O)C1(CCc2ccccc2)CCCN(c2ncnc3nc[nH]c23)C1 (centres undefined) | . | . | . | . | . | . | . | .
Cc1cccc(NC(=O)N2CCc3c(C(=O)NC(C)(C)C)cccc32)c1 | . | . | 7.1µM | ? | . | ? | ? | 8.8µM
CC(C)Oc1cc(-c2ccc(C(C)N3CCOCC3)cc2)nc(N)n1 (centres undefined) | . | ? | 35.5µM | ? | . | / | / | /
CSc1ccc(-c2cccc(C(=O)NCCNC(=O)c3ccccc3F)c2)cc1 | / | . | / | ? | . | / | / | /
COc1ccccc1-c1cnc(Nc2cncnc2)c2c1CCO2 | . | ? | . | ? | ? | / | / | /
COc1ccc(OCc2cc(C(=O)N3C[C@H]4CC[C@H]3C4)n[nH]2)c(Cl)c1 | . | ? | 8.9µM | ? | . | . | . | .
O=C(c1[nH]ncc1Cl)N1CCOC(Cc2cccc(C(F)(F)F)c2)C1 (centres undefined) | . | . | 13µM | ? | . | . | . | .
CC(C)Cc1cc(C(=O)NCc2nc(Cc3cccs3)no2)on1 | . | . | . | . | . | / | / | /
Cc1ccc(NC(=O)c2ncoc2-c2ccco2)cc1Cl | / | / | / | / | / | . | . | ?
Cc1ccc(-c2nnc(C3CN(C(=O)c4sc(C)nc4C)CC34CCOCC4)o2)cc1 (centres undefined) | . | . | . | . | ? | . | . | .
C[C@@]12CO[C@H](c3ccccc3)C[C@@H]1C[C@@H](N1CCN(Cc3ccccn3)CC1)C2 | / | . | / | ? | / | / | / | /
Cc1ccc(/C=C/C(=O)N2CCC(c3nc4ccccc4o3)CC2)cc1 | / | / | / | / | / | . | ? | ?
CN(C)C(=O)NC1CCN(c2ccc3nnc(C4CC4)n3n2)C1 (centres undefined) | / | . | / | . | / | / | / | /
C[C@H](C(=O)N1CCCC1)C1CC[C@@]2(C)Cc3sc(-c4ccccc4)nc3[C@@H](C)[C@@H]2[C@H]1O (some centres undefined) | ? | ? | 8.9µM | 45µM | . | 3.1µM | 2.2µM | 2µM
C[S+](=O)([O-])Nc1cccc(Nc2ncc(-c3cccc(F)c3)c3c2OCC3)c1 | . | 32µM | . | ? | . | / | / | /
COc1ccc(CN2CC[C@H](c3nc4c(C(N)=O)cccc4[nH]3)C2)cc1 | . | ? | . | ? | . | / | / | /
Cc1cn2nc(C(=O)N3CCN(c4cccc(Cl)c4)CC3)cc2c(N2CCCC2)n1 | . | ? | . | ? | ? | / | / | /
CC1CCN(c2ncnc3c2cnn3-c2ccccc2)CC1 | / | / | / | / | / | . | ? | 6.2µM
COc1ccc(C(=O)N2CCN(c3cc(C(F)(F)F)nc(C)n3)CC2)cc1OC | . | . | . | . | . | / | / | /

Screening results (PubChem BioAssay)
